Consider 36 compounds from PubChem BioAssay (NCATS).

The nature of experiment [1]: qHTS for Inhibitors of the Functional Ribonucleoprotein Complex (vRNP) of Lassa (LASV) Arenavirus: Viability assay - alamar blue signal for LASV Primary Screen (AID 1347083; calls by dose curve; tested in HEK293 reporter line; also: nearly all actives have a fitted effect of over 80% in size; also: potency is read from the fitted curve at half-maximal effect). In general terms: Quantitative high-throughput screening tests each substance at several concentrations.
Experiment [2] can be described thus: qHTS for Inhibitors of the Functional Ribonucleoprotein Complex (vRNP) of Lymphocytic Choriomeningitis Arenaviruses (LCMV): Viability assay - alamar blue signal for LCMV Primary Screen (AID 1347085; calls by dose curve; tested in HEK293 reporter line; also: nearly all actives have a fitted effect of over 80% in size; also: potency is read from the fitted curve at half-maximal effect).
The target of experiment [3] is Nucleoprotein (Lymphocytic choriomeningitis virus (strain Armstrong)) (UniProt P09992). Description: qHTS for Inhibitors of the Functional Ribonucleoprotein Complex (vRNP) of Lymphocytic Choriomeningitis Arenaviruses (LCMV): LCMV Primary Screen - GLuc reporter signal (AID 1347086). Also: nearly all actives have a fitted effect of over 70% in size. Also: potency is read from the fitted curve at half-maximal effect. As to activity change, negative = inhibition: % is scaled to controls: 0 for no effect and ±100 for the full control effect.
Chain of Nucleoprotein (Lymphocytic choriomeningitis virus (strain Armstrong)) (P09992 whole entry, looked up): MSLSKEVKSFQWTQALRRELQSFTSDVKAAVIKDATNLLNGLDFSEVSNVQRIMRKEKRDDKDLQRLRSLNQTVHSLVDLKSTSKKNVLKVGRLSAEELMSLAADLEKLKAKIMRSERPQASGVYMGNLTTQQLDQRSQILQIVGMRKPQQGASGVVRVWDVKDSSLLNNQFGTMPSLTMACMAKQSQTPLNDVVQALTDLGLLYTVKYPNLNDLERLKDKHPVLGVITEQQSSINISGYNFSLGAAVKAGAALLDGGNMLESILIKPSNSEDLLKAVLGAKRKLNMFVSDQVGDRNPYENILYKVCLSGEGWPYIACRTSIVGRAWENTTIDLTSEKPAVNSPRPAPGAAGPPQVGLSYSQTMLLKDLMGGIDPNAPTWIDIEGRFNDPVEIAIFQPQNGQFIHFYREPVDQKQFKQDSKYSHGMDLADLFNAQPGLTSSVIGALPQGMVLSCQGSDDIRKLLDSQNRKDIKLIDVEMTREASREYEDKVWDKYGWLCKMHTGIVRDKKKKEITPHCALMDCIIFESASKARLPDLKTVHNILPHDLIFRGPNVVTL
Experiment [4] in a line: Cytotoxicity counterscreen for inhibitors of SARS-CoV-2 cell entry (AID 1645845). Also: nearly all actives have a fitted effect of over 50% in size. In outline: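 Expi293F/hACE2 cells seeded overnight; cpd pin-transferred in DMSO, 1 h preincubation, + media, 48 h 37 C 5% CO2; ATPLite 1step luminescence; normalized to cells and no cells.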
Background: The purpose of a counterscreen is to sort out artefacts and off-target activity.

Experiment [5] is described as follows: Primary qHTS to identify inhibitors of SARS-CoV-2 cell entry (AID 1645846). Also: nearly all actives have a fitted effect of over 45% in size. The settings on record: activity change, negative = inhibition: at 57.1 µM (top of the series) unless noted. The method, boiled down: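 HEK293-ACE2 (Expi293F, stable hACE2), 1500 cells/well, o/n 37C; cpd 23 nL pin, 1 h; MLV-PP w/ SARS-CoV-2-S (Wuhan-Hu-1, Δ19 C-term); 48 h 37C; Bright-Glo luminescence; normalized vs S-PP and bald PP.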

Experiment [6] in a line: Primary qHTS for inhibitors of SARS-S pseudo-typed particle cell entry (AID 1479145). Also: nearly all actives have a fitted effect of over 45% in size.
Experiment [7] is described as follows: Primary qHTS for Huh7 cytotoxicity: counterscreen for inhibitors of MERS-S pseudotyped particle cell entry (AID 1479147). Also: % is scaled to controls: 0 for no effect and ±100 for the full control effect. The settings on record: outcome: dose series up to 57.1 µM unless noted.
The nature of experiment [8]: Primary qHTS for inhibitors of MERS-S pseudo-typed particle cell entry (AID 1479149). Also: nearly all actives have a fitted effect of over 60% in size.
The nature of experiment [9]: Primary qHTS for Vero E6 cytotoxicity: counterscreen for inhibitors of SARS-S pseudo-typed particle cell entry (AID 1479150). Also: % is scaled to controls: 0 for no effect and ±100 for the full control effect. The following applies: outcome: dose series up to 57.1 µM unless noted.
A short description of experiment [10]: Confirmatory qHTS to identify inhibitors of SARS-CoV-2 cell entry (AID 1645844). Also: potency is read from the fitted curve at half-maximal effect; nearly all actives have a fitted effect of over 45% in size. The method, boiled down:
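HEK293-ACE2 cells (Expi293F stably expressing human ACE2) were pretreated with compounds for 1 hr at 37C, then infected with MLV-based particles carrying Wuhan-Hu-1 spike (C-terminal 19-aa truncation). Luciferase luminescence read after 48 hr; normalized to spike PP (100%) and bald PP (0%).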

Experiment [11] in a line: VSVG counterscreen qHTS to identify inhibitors of SARS-CoV-2 cell entry (AID 1645847). Also: potency is read from the fitted curve at half-maximal effect; nearly all actives have a fitted effect of over 65% in size. In outline:
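Expi293F/hACE2 cells, overnight plating; cpd 1 h, 37C/5% CO2; + VSV-G PP (MLV pseudotyping), 48 h; supernatant removed, Bright-Glo luciferase read. Norm: VSV-G PP and bald PP wells.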

Results filed as inconclusive are left out. Active and inactive are the calls of the source. Unless noted, calls follow the shape of the full dose curve.

On to `CC(O)(C#Cc1ccc2c(c1)N(c1nc(N)ncc1Cl)CC2)c1nccs1` (centres undefined), for which the figures for the Potency in experiment [1] and in experiment [2] were 21700 nM (active) and 17200 nM (active), respectively. Besides, in experiment [3], the Potency entry was “inactive”.

On to `Cc1ncnc2nc[nH]c12`, for which the Potency in experiment [1] is 1580 nM (active).

For `O=C1NC2C(=CC(O)C(O)C2O)c2cc3c(cc21)OCO3` (centres undefined), the results for the Potency in experiment [1] and in [2] were 199 nM (active) and 282 nM (active), respectively.

As to `O=C(C=Cc1ccc(CN(CCO)CCc2c[nH]c3ccccc23)cc1)NO`, the Potency in [1] and in experiment [2] was 1370 nM (active) throughout.

Regarding `CC(=O)OCC(=O)[C@@]12OC(C)(C)O[C@H]1C[C@H]1[C@@H]3C[C@H](F)C4=CC(=O)C=C[C@]4(C)[C@@]3(F)[C@@H](O)C[C@@]12C`, the Potency entry in [1] and in [2] was “inactive” in each case.

In the case of `C=C1C(=O)O[C@@H]2C[C@@H](C)[C@@H]3C=CC(=O)[C@@]3(C)[C@@H](OC(C)=O)[C@H]12`, the Potency in [1] and in experiment [2] was 4470 nM (active) each time.

Regarding `CC(=O)OC1C(O)C(C)OC(OC2C(OC(=O)C3CCC4C(C3)OC3(CC(OC(=O)/C=C/c5ccccc5)C(C)CO3)C43CO3)OC(C)C(O)C2OC(C)=O)C1O` (centres undefined), in [1], the Potency is 178 nM (active).

Consider `CC(=O)OC1CC2(O)C3CCC4CC(O)CCC4(C)C3CCC2(C)C1C1=CC(=O)OC1` (centres undefined), for which the Potency was 282 nM (active) in [1] and 316 nM (active) in experiment [2].

Take `O=c1[nH]c(=O)n([C@H]2C[C@@H](O)[C@@H](CO)O2)cc1F`: the Potency in experiment [1] was 5440 nM (active); in experiment [2] it was 7690 nM (active).

In the case of `COc1cc(OC)c(C=CS(=O)(=O)Cc2ccc(OC)c(NCC(=O)O)c2)c(OC)c1`, the results for the Potency in experiment [1], in experiment [2] and in experiment [3] were 217 nM (active), 273 nM (active) and 611 nM (active), respectively.

For the compound `C=Cc1ncc(OC)c2c1[nH]c1ccccc12`, the Potency result in experiment [1] and in experiment [2] was “inactive” in each case.

As to `CC[C@]12C=CCN3CC[C@@]4(c5cc([C@@]6(C(=O)OC)C[C@H]7C[C@@H](C(C)(F)F)CN(Cc8c6[nH]c6ccccc86)C7)c(OC)cc5N(C)[C@H]4[C@@](O)(C(=O)OC)[C@H]1OC(C)=O)[C@@H]32`, the Potency in [1] is 17.2 nM (active).

Take `O=C(O)CO`: the Potency result in [1] and in experiment [2] was “inactive” in each case.

As to `O=C(O)CO.[NH2-].[NH2-].[Pt+2]`, the Potency entry in [1] and in experiment [2] was “inactive” each time.

On to `CCCCCN=C(N)NN=Cc1c[nH]c2ccc(OC)cc12`, for which the results for the Potency in experiment [1] and in [2] were 6110 nM (active) and 10900 nM (active), respectively.

For the compound `Clc1ccc(C2(c3ccc(-c4cn[nH]c4)cc3)CCNCC2)cc1`, the Potency in [1] and in experiment [2] was 5440 nM (active) throughout.

For the compound `CCCCC1CCC(=O)O1` (centres undefined), the Potency result in [1] and in experiment [2] was “inactive” in each case.

For `COc1cc(C)ccc1O`, the Potency entry in experiment [1] and in experiment [2] was “inactive” throughout.

As to `C=C1CCC2[C@](C)(CO)[C@H](O)CC[C@@]2(C)[C@@H]1/C=C/C1=CCOC1=O` (some centres undefined), the Potency result in [1] and in experiment [2] was “inactive” throughout.

As for `CC[C@H]1OC(=O)[C@H](C)[C@@H](O[C@H]2C[C@@](C)(OC)[C@@H](O)[C@H](C)O2)[C@H](C)[C@@H](O[C@@H]2O[C@H](C)C[C@H](N(C)C)[C@H]2O)[C@](C)(O)C[C@H](C)C(=NOCOCCOC)[C@H](C)[C@@H](O)[C@]1(C)O`, the Potency entry in experiment [1] and in [2] was “inactive” in each case.

In the case of `O=C(Nc1nc2cccc(-c3ccc(CN4CCS(=O)(=O)CC4)cc3)n2n1)C1CC1`, the Potency in [1] was 38500 nM (active).

For `C[C@H]1[C@H](O)O[C@@H]2O[C@@]3(C)CC[C@@H]4[C@H](C)CC[C@@H]1[C@@]24OO3`, the Potency in experiment [1] was 10000 nM (active); in experiment [2], 15800 nM (active).

For `C/C=C/c1ccc(OC(C)[C@@H](O)c2ccc(O)c(OC)c2)c(OC)c1` (some centres undefined), the Potency entry in [1] and in experiment [2] was “inactive” each time.

In the case of `CCN(CC)CCNC(=O)COc1ccc(Cl)cc1`, the Potency entry in experiment [1] and in experiment [2] was “inactive” in each case.

In the case of `C=CC(=O)Nc1ccc2ncnc(Nc3ccc(OCc4cccc(F)c4)c(Cl)c3)c2c1`, the Potency in experiment [1] is 968 nM (active); in [2] it was 385 nM (active); in experiment [3] it was 432 nM (active).

With `C[C@@H](Oc1ccc2[nH]nc(C=Cc3cnn(CCO)c3)c2c1)c1c(Cl)cncc1Cl`, the Potency in [1] was 24300 nM (active); in experiment [2], 27300 nM (active).

Take `CC(Cc1ccccc1)(NC(=O)CN)c1ccccc1` (centres undefined): the Potency entry in experiment [1] and in experiment [2] was “inactive” throughout.

Consider `O=C1NC(=O)[C@@H](c2cn3c4c(cccc24)CCC3)[C@H]1c1c[nH]c2ccccc12`, for which the Potency is 2170 nM (active) in [1] and 4320 nM (active) in [2].

For `O=C(c1ccc(F)c(F)c1Nc1ccc(I)cc1F)N1CC(O)([C@H]2CCCCN2)C1`, the Potency was 8630 nM (active) in experiment [1] and 3060 nM (active) in experiment [2].

`CC(=CCOc1ccc2ccc(=O)oc2c1)C1=CC(=O)C(C)(C)O1`: the Potency entry in experiment [1] and in experiment [2] was “inactive” each time.

For `C#C[C@]1(O)CC[C@H]2[C@H]3CCc4cc(OC)ccc4[C@H]3CC[C@@]21C`, the values for the Potency in [1], in experiment [2] and in [3] were 13700 nM (active), 24300 nM (active) and 27300 nM (active), respectively.

As for `Cc1ccc(S(=O)(=O)Nc2nc3ccccc3nc2Nc2ccc3nsnc3c2)cc1`, the Potency in [1] is 1060 nM (active); in experiment [2], 2110 nM (active); in experiment [3], 1330 nM (active). For the same compound, the Potency result in [4] was “inactive”. Also, the activity change, negative = inhibition in experiment [5] is -18.1% [at 27.1 µM].

As for `CC(C(=O)O)c1ccc(C(=O)c2cccs2)cc1` (centres undefined), the Potency entry in [1], in [2], in experiment [6] and in experiment [8] was “inactive” in each case. Besides, the call in [7] and in experiment [9] was inactive.

Consider `O=C(Cc1ccc(-c2ccc(OCCN3CCOCC3)cc2)cn1)NCc1ccccc1`, for which the Potency is 48.5 nM (active) in [1]; 54.4 nM (active) in experiment [2]; 137 nM (active) in experiment [3]; 136 nM (active) in experiment [10]; 171 nM (active) in [11]. In addition, the activity change, negative = inhibition in [5] is -81.8%.

For `CO[C@@H]1[C@@H](O)[C@H](O)[C@@H](n2c3c(Cl)cccc3c3c4c(c5c6cccc(Cl)c6[nH]c5c32)C(=O)NC4=O)O[C@@H]1CO`, the Potency in experiment [1] is 1930 nM (active); in experiment [2] it was 2430 nM (active); in [3] it was 3060 nM (active).

`CN[C@H]1CCc2cc(OC)c(OC)c(OC)c2-c2ccc(OC)c(=O)cc21`: the Potency entry in experiment [1] and in [4] was “inactive” throughout. Further, the Potency in experiment [2] is 5.4 nM (active); in experiment [3], 17.2 nM (active); in experiment [10], 38.3 nM (active); in [11] it was 171 nM (active). For the same compound, in [5], the activity change, negative = inhibition is -76.7%.
